# Screening data: PubChem, several laboratories
# The list is not random: actives were taken first. Their share in the collection is about 22%.
# CYP2C9 act – human CYP2C9 activators, primary screen, biochemical, luminescence; Cytochrome P450 2C9 (Homo sapiens), P11712; recombinant CYP2C9, luciferin-H conversion; active compounds read high; factor 1 = untreated enzyme, 0 = blocked; activation factor at 5 µM; hit rate 1.4% among 96,000; AID 1024, 2008;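 active means activation factor of 2 or more for CYP2C9 at a 5 µM dose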
# Target sequence (P11712 whole entry, looked up): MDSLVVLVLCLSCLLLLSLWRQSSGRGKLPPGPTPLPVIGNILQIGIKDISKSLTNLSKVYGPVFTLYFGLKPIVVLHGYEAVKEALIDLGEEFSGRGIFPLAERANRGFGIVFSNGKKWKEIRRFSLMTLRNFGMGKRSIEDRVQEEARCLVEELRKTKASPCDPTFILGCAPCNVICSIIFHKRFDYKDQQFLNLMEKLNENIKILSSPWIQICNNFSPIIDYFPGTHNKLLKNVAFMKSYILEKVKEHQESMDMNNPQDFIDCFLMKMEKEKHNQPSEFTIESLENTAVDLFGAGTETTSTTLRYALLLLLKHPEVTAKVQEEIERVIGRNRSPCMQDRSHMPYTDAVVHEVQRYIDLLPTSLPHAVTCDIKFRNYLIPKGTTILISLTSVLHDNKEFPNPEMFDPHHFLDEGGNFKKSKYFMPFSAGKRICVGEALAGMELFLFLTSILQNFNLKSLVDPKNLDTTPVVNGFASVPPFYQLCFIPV
# CYP2C9 inhib – blockers of cytochrome P450 2C9 activity – biochemical, luminescence, ADME assay, primary screen. P11712. CYP2C9 Supersomes, luciferin-H conversion. inhibition, % at 5 µM. hit rate 20% among 96,000. AID 777, 2007;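 active means blocking of liver enzyme CYP2C9 beyond about 50% at 5 µM, limit read from the data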
# Measles CPE – compounds protecting cells from measles virus cytopathic effect, primary screen, measles RdRp inhibitor project, single point, MLSMR library, absorbance; Measles virus-infected cells, CPE protection; protection (pct of control), % at 4 µM; hit rate 1.5% among 140,000; in the data active means protection mostly above about 24%, no sharp cut-off; inactive means mostly below about 26%
# CYP2C19 activ – human CYP2C19 activators, primary screen, biochemical, luminescence; 96,000 tested, under 10 active; Cytochrome P450 2C19 (Homo sapiens), P33261; recombinant CYP2C19, luciferin-H EGE luminescence; active compounds read high; 0 = fully inhibited enzyme, 1 = untreated enzyme; activation factor at 5 µM;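 active means activation factor of at least 2 at 5 µM in the primary screen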
# CYP2C19 inh – blockers of cytochrome P450 2C19 activity – biochemical, luminescence, ADME assay, primary screen; P33261; CYP2C19 Supersomes, luciferin-H EGE luminescence, 30 min; inhibition, % at 5 µM; hit rate 21% among 96,000; AID 778, 2007;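 active means CYP2C19 inhibition above a set limit at 5 µM in the primary screen, cut at about 50% in these data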
# Hits are given with their value; . = inactive; / = not tested or not shown.
SMILES,CYP2C9 act,CYP2C9 inhib,Measles CPE,CYP2C19 activ,CYP2C19 inh
CC1/C(=N/O)CC(c2ccccc2)N(C)C1c1ccccc1 (configuration not stated),/,/,.,/,/
O=C(COc1ccc(Cl)cc1)Nc1nc(-c2ccc(S(=O)(=O)N3CCOCC3)cc2)cs1,.,92,.,.,58
CS(=O)(=O)N(CC(=O)N1CCOCC1)Cc1ccccc1,.,.,.,.,.
O=S(=O)(c1ccccc1)c1nc(Nc2ccccc2N2CCOCC2)sc1Cl,.,88.2,.,.,74.1
COc1ccc(OC)c(NC(=O)CN(C)S(=O)(=O)c2ccc3nc(C)sc3c2)c1,/,/,.,/,/
COC(=O)CSc1nc(C)c(C(=O)Nc2ccccc2C)c(-c2ccc(Cl)cc2)c1C#N,/,/,.,/,/
CCOCCOc1nc2c(c(=O)n(C)c(=O)n2C)n1CCc1ccccc1,/,/,.,/,/
CCOc1ccc(NC(=S)Nc2ccc3nsnc3c2)cc1,/,/,.,/,/
CSc1nc(Oc2ccccc2)c2sccc2n1,.,60,.,.,.
O=C(CS(=O)(=O)c1cccc(C(F)(F)F)c1)Nc1ccccc1Cl,.,.,.,.,60.2
Cc1cccc(-n2nnc(C(=O)Nc3ccc(F)cc3)c2N)c1,2.7,.,.,.,.
Clc1ccc(OCCCN2CCCC2)cc1Cl,/,/,.,/,/
O=C(CCc1nc(-c2ccccc2F)no1)Nc1ccc(Oc2ccccc2)cc1,.,.,.,.,.
CCn1c(SCC(=O)Nc2ccc(C(C)=O)cc2)nc2nc3c(cc2c1=O)CCCC3,.,68,.,.,.
COc1ccc(C)cc1-n1nnnc1SCc1cc(=O)n2cc(C)ccc2n1,.,.,.,.,61
O=C(NCc1cccnc1)C1CC(=O)N(CCc2ccccc2)C1 (configuration not stated),.,.,.,.,80
Cn1cnc2cc(NS(=O)(=O)c3ccc(Br)cc3)ccc21,.,69,.,.,93
O=C(O)CCC(=O)N1CCc2cc(S(=O)(=O)NC3CCCc4ccccc43)ccc21 (configuration not stated),.,.,.,.,.
Cc1c(CCOC(=O)CC23CC4CC(CC(C4)C2)C3)sc[n+]1CC(=O)c1ccc(Br)cc1,.,.,.,.,.
Cc1cccc(-c2noc(CCC(=O)NCc3ccccc3)n2)c1,.,.,.,.,.
COc1ccc(N2C(=O)C3C4C=CC(C5CC45)C3C2=O)c([N+](=O)[O-])c1 (configuration not stated),2,.,.,.,.
Cc1ccc(NC(=O)/C=C/c2cccc(C(F)(F)F)c2)cc1,/,/,.,/,/
O=C(c1ccc(Cl)cc1)C1C2C(=O)N(c3ccccc3)C(=O)C2C2CCCN21 (configuration not stated),.,78,.,.,79
Cc1ccc(-c2nnn(CC(=O)Nc3ccc4nn(-c5ccccc5)nc4c3)n2)o1,.,.,.,.,.
CCN(CC)S(=O)(=O)c1cccc(C(=O)N[C@H](C(=O)OCC(N)=O)C(C)C)c1,.,.,.,.,.
SMILES,CYP2C9 act,CYP2C9 inhib,Measles CPE,CYP2C19 activ,CYP2C19 inh
CCc1c(C(=O)NNC(=S)NCC2CCCO2)csc1C (configuration not stated),/,/,.,/,/
Cc1ccsc1C(=O)N(c1nc2ccccc2s1)c1c(C)cccc1C,.,.,.,.,.
COc1cc(C)c(S(=O)(=O)N2CCCC2)cc1C,.,.,.,.,88
Cc1c(C(=O)Nc2nnc(C(F)(F)F)s2)oc2ccccc12,.,62.9,.,.,.
COc1ccc(OC)c(C2C(C(=O)Nc3nc4ccccc4s3)=C(C)NC3=C2C(=O)CCC3)c1 (configuration not stated),.,74.1,.,.,63.9
CCOC(=O)c1c(C)oc2ccc(OCc3cc(C(=O)OC)oc3C)cc12,.,86,.,.,64
CC12CCC(C(=O)NCCCn3ccnc3)(OC1=O)C2(C)C (configuration not stated),.,.,.,.,76
COc1cc2cc(CN(C(=O)NC3CCCCC3)C3CCCC3)c(=O)[nH]c2cc1OC,.,.,.,.,.
CN(CC(=O)NC(=O)NCc1ccccc1)Cc1ccc(Cl)cc1,/,/,.,/,/
CCOC(=O)C1CCN(C(=O)Cn2cc(C(=O)c3ccco3)c3ccccc32)CC1,.,.,.,.,.
COc1ccc(NS(=O)(=O)c2ccc3oc(Nc4ccc5c(c4)OCCO5)nc3c2)cc1,.,96.3,92.5,.,51.3
c1coc(CNCC2OCCc3ccccc32)c1 (configuration not stated),.,.,.,.,.
CCCn1c(SCC(=O)c2ccc3c(c2)OCCO3)nnc1-c1ccco1,.,.,.,.,.
COc1cccc(-c2nnc(SCC(=O)N(C(C)C)C(C)C)o2)c1,.,.,.,.,.
Cn1nnnc1SCC(=O)c1ccc(Br)s1,.,.,.,.,65
COCCNC(=O)CN1c2ccccc2CC1C (configuration not stated),.,.,.,.,.
CC(/C=N/NC(=O)c1cc(-c2ccc(Cl)cc2)nc2ccccc12)=C\c1ccco1,.,89.0,.,.,.
COc1ccc(Cl)cc1C(=O)CSc1nnnn1C1CCCCC1,.,.,.,.,69
COc1cc(C)c(S(=O)(=O)Nc2ccccc2F)cc1C,.,51.6,.,.,88.2
CCOC(=O)c1c(C)c(C(=O)NCc2cccs2)c(C)n1CC,.,.,.,.,.
CCOC(=O)N1CCN(C(=O)CN2C(=O)CC(C)(C)S(=O)(=O)c3ccccc32)CC1,.,.,.,.,55
Cc1nn(-c2nc3ccccc3s2)c(N)c1Sc1ccc(F)cc1,.,85,.,.,.
C=CCOC(=O)C1=C(C)NC(SCC(=O)N(CC)CC)=C(C#N)C1c1ccco1 (configuration not stated),.,80,.,.,69
O=C(c1cc2sccc2n1Cc1ccc(F)cc1)N1CCN(c2nc3ccccc3s2)CC1,/,/,.,/,/
CC(C)(C)NC(=S)NCc1ccc2c(c1)OCO2,/,/,.,/,/
SMILES,CYP2C9 act,CYP2C9 inhib,Measles CPE,CYP2C19 activ,CYP2C19 inh
COC(=O)C1=C(C)N(C(C)C)C(=O)C1(NC(=O)C1CCCCC1)C(F)(F)F (configuration not stated),.,.,.,.,.
Cc1cc(C)n2nc(SCC(=O)c3ccc[nH]3)nc2n1,.,54.6,.,.,.
CCn1c(SCc2cccc(C)c2)nnc1-c1ccc(C)cc1,.,.,.,.,85.9
O=C(N/N=C/c1cccc(Oc2ccccc2)c1)c1cccc(Br)c1,.,53.3,.,.,.
Cc1c(C(=O)NCc2cccs2)oc2ccccc12,.,.,.,.,.
Cc1ccc(S(=O)(=O)NNC(=O)c2sccc2-n2cccc2)cc1,.,.,.,.,.
CCOC(=O)c1[nH]c(C)c(C(=O)OCc2c(C)noc2C)c1C,.,65.1,.,.,.
COCC(C)Nc1ncnc2c1cnn2-c1ccc(Cl)cc1 (configuration not stated),/,/,.,/,/
Cn1c(CNC(=O)c2ccc(F)cc2)nc2ccccc21,.,.,.,.,72
CCC(=O)c1ccc(OCC(=O)O)cc1,.,.,.,.,.
